Most compounds without a hit are left out; they make up all but 0.85% or so of the library.
ASM inhibitor: human S-ASM enzyme inhibition | P17405 | placental ASM, HMU-PC fluorogenic substrate, 60 min | Potency, µM (doses to about 57.5 µM), usual class: inhibitors | 0.006% of 340,000 active | AID 504937; active = well fitted inhibition curve with a large enough effect; inconclusive = small, poorly fitted or top-dose-only effect; inactive = no such curve, though single readings can be large or run the other way
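Human placenta-derived ASM enzyme was preincubated with compound for 10 minutes at room temperature, then given fluorogenic substrate HMU-PC0 (9 uM final) for 60 minutes at 37 °C; a pH 10 stop preceded fluorescence reading at Ex 386/Em 447 nm.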
TSHR antag: antagonists of human thyroid stimulating hormone receptor. TSHR-expressing cells, TSH-stimulated cAMP HTRF, 2 h; hits give low values. activity change, negative = inhibition, % at 11.5 µM. 0.2% of 330,000 active. P16473;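 active = activity change below a set negative limit, meaning inhibition stronger than a set level, cut at about -70% in these data; inconclusive = activity change between two set negative limits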
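Antagonism was scored as loss of TSH-driven cAMP in TSHR cells, stimulated with 4nM TSH (EC80) for 2 hours at 37 deg C and detected by homogeneous HTRF competition immunoassay.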
Chronic BCR inh: blocks chronic active B-cell receptor signaling. ABC-DLBCL IkBa-CBG/CBR reporter, luminescence ratio, 4 h. Potency, µM (doses to about 46.1 µM), most hits filed as inhibitors. 0.05% of 340,000 active; active = well fitted inhibition curve with a large enough effect in the signal ratio, with a control signal flat, not every such curve was filed as active; inconclusive = small, poorly fitted or top-dose-only effect, or effect the other way, or a change in a side signal; the % refers to the signal ratio
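Doxycycline induced both beetle luciferases in TMD8 lymphoma cells; IKK-driven degradation limits the IkappaBalpha-fused green signal, while red luminescence normalises for cell number and nonspecific effects. Compounds tested up to 46 uM, 4 hrs.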
CtBP-E1A inh: inhibitors of CtBP/E1A interaction; AlphaScreen GST-E1A/His-CtBP binding, 1536-well; hits give low values; activity change, % (no concentration beside the values); 0.49% of 340,000 active
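In 5 uL wells, 23 nL compound meets equimolar GST-E1A and His-CtBP (5X stock 125 nM each) for 2 h, 37 °C. Beads (5X, 50 ug/mL) then 1 h, 37 °C, dark.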
Six1-Eya2 blk: inhibitors of human Six1/Eya2 interaction; 0.56% of 360,000 active; activity change, % (test concentration not listed); Q15475+O00167; AlphaScreen GST-Six1/His-Eya2 binding, biochemical; hits give low values
Target sequence (O00167 whole entry, looked up): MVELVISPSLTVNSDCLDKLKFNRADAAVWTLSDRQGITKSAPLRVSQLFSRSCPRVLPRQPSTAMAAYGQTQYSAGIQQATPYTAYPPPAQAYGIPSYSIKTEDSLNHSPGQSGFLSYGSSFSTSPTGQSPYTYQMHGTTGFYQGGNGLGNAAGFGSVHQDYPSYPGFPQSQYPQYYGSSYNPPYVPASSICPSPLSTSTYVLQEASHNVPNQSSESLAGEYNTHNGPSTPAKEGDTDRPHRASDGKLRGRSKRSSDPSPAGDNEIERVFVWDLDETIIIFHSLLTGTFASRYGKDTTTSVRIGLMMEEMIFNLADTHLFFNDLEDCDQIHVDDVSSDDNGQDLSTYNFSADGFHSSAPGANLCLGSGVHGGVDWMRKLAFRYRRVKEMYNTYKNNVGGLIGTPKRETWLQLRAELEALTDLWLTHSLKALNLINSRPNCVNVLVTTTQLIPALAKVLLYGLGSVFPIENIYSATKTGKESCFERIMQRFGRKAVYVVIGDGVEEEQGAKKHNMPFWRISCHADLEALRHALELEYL
Target sequence (Q15475 whole entry, looked up): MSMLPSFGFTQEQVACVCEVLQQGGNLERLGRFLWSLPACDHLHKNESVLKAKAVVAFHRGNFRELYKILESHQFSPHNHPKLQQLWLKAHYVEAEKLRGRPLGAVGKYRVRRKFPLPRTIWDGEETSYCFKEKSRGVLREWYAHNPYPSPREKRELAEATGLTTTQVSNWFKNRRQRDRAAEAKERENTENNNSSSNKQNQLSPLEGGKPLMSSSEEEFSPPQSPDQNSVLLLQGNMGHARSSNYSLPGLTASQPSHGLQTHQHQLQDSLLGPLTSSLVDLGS
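GST-Six1 + His-Eya2 (5X stock: 250/500 nM); Tris pH 8.0, 300 mM NaCl, 0.05% BSA, 0.02% Tween 20; GSH donor/Ni acceptor beads; 1 h 37 °C dark; AlphaScreen readout.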
Hits are given with their value; . = inactive; ? = inconclusive; / = no result given. Rule as the data show it, unless noted: active = activity change below about -65%; inconclusive = mostly about -30% to -63%; inactive = weaker than that.

SMILES	ASM inhibitor	TSHR antag	Chronic BCR inh	CtBP-E1A inh	Six1-Eya2 blk
COc1ccc(CCNc2nc(-c3ccccn3)cs2)cc1OC	.	.	?	/	-79
C/C(=N\NC(=O)c1ccccc1OCc1ccc(F)cc1)c1ccccn1	.	.	?	/	?
Cc1cccc(C)c1NC(=O)N1CCC(C(=O)c2ccc(F)cc2)CC1	.	-79	.	.	.
COc1cc(OC)c(-c2cc(C(=O)NCc3ccc(F)cc3)c3c(-c4ccccc4)[nH]nc3n2)cc1OC	/	/	.	/	/
COc1ccc2nc(/N=C/c3c(C)[nH]n(-c4ccc(C)cc4)c3=O)sc2c1	.	.	.	?	-76
CC1CCCN(C2=C(NS(=O)(=O)c3ccc(Br)cc3)C(=O)c3ccccc3C2=O)C1 (stereo not drawn)	.	.	.	?	.
Cc1ncc(CO)c(/C=N/NC(=O)c2cc3c(s2)CCCC3)c1O	.	.	.	/	-88.4
CCOC(=O)c1ccc(N2C(=O)c3n[nH]c(-c4ccco4)c3C2c2cccc([N+](=O)[O-])c2)cc1 (stereo not drawn)	28µM	.	.	.	.
Cc1ccc(CN2C(=O)CN(C3CCCCCC3)C(=O)C2c2ccc(F)cc2)cc1 (stereo not drawn)	/	/	.	/	/
COc1ccccc1OCC(=O)Nn1c(=S)[nH]c2ncccc2c1=O	.	.	?	.	.
COC(=O)c1cc(-c2c[nH]c3ccccc23)n[nH]1	.	-86	.	.	.
O=C(NCc1ccccc1)C(=O)Nc1c2c(nn1-c1ccccc1)CSC2	/	/	.	/	/
c1ccc(CSc2ccc(-c3ccccn3)nn2)cc1	.	.	.	?	-90.8
O=C(O)c1ccc(-c2nc(-c3ccccc3)c(-c3ccccc3)[nH]2)cc1	.	.	?	.	.
CN1CCN(C(c2ccc(F)cc2)c2sc3nc(-c4ccco4)nn3c2O)CC1 (stereo not drawn)	/	/	.	/	/
CCN(CC)CCN1C(=O)c2cccc3cc(N)cc(c23)C1=O	.	-76	?	.	.
O=C(NCCc1ccccc1)c1ccc2c(=O)[nH]c3c(C(=O)NCC4CCCO4)sc(=S)n3c2c1 (stereo not drawn)	.	?	.	.	.
O=C(Nn1cc(C(=O)Nc2ccc(F)cc2F)c2ccccc2c1=O)c1cnccn1	.	.	.	?	-72
COc1ccc(/C=C/C(=O)c2ccc(O)cc2)cc1CN1CCOCC1	.	.	?	-86	?
CCOC(=O)c1nnn(-c2ccc([N+](=O)[O-])cc2[N+](=O)[O-])c1C	.	.	?	-66	.
Cc1nc(C)c(-c2csc(Nc3ccc(N)cc3)n2)s1	.	.	.	/	.
O=C(CC1S/C(=N/N=C2CCCCCC2)NC1=O)Nc1ccccc1F (stereo not drawn)	.	.	.	.	.
Nc1nnnn1CC(=O)N/N=C/c1cccs1	.	.	.	/	.
COc1ccccc1N=Nc1nc(-c2ccccc2)c(-c2ccccc2)[nH]1	?	.	.	.	?
Cc1ccc(S(=O)(=O)N2CCN(C(=O)COC(=O)/C=C/c3ccc(F)cc3)CC2)c(C)c1	.	.	.	.	.
SMILES	ASM inhibitor	TSHR antag	Chronic BCR inh	CtBP-E1A inh	Six1-Eya2 blk
Cc1c(NC(=O)/C(C#N)=C/c2c(Oc3ccccc3)nc3ccccn3c2=O)c(=O)n(-c2ccccc2)n1C	.	.	18µM	.	.
O=C1C(=Cc2ccco2)CCCC1=Cc1ccco1	.	/	/	.	.
CCC(C)NC(=O)C1CCC(CNS(=O)(=O)c2ccc(Cl)cc2)CC1 (stereo not drawn)	/	/	.	/	/
Cc1cccn2c(=O)c(C(=O)NCc3cccc(F)c3)cnc12	/	/	.	/	/
Fc1cccc(CNc2ncnc3ccc(-c4ccccc4Cl)cc23)c1	/	.	.	/	/
N#CC(C#N)=C1C=CC=CN1/C(=C\c1ccco1)C(=O)c1ccc(Br)cc1	.	-91	?	.	.
CCOc1ccc(-n2c(/C=C/c3cccc(F)c3)nc3cc(OC)c(OC)cc3c2=O)cc1	/	/	.	/	/
Cc1ccc(CNC(=O)C(=O)NCC(c2cccs2)S(=O)(=O)c2ccccc2)cc1 (stereo not drawn)	/	/	.	/	/
CCOc1cc2[nH]c(=O)n(CCCC(=O)N3CCN(c4ccc(OC)cc4)CC3)c(=O)c2cc1OCC	/	/	.	/	/
Nc1nnc(CC(=O)N/N=C/c2ccc(-c3ccc(F)cc3)o2)s1	.	.	.	.	.
O=C(Oc1c(CN2CCOCC2)cc(Cl)c2cccnc12)c1cccs1	.	.	?	-86	-84
CC(C)OCCCn1c(=O)c2ccccc2n2c(CCC(=O)NC3CCN(Cc4ccccc4)CC3)nnc12	.	-125.4	.	.	.
CCOC(=O)c1c(S(=O)(=O)N2CCC(C(=O)NCc3ccccc3Cl)CC2)c(C)n(C)c1C	/	/	.	/	/
COc1cc(CCNc2ccc3nnc(-c4ccccc4)n3n2)cc(OC)c1OC	.	.	.	-90	-80
O=C(Nc1ccc(C(=O)O)cc1)/C(=C\c1ccc([N+](=O)[O-])cc1)NC(=O)c1ccco1	/	/	/	.	.
O=C(Oc1c(Cl)cc(Cl)c2cccnc12)c1cccs1	.	.	23µM	-82	-67
COc1cc(/C=C/C(=O)OCC(=O)N2CCN(S(=O)(=O)c3ccc(C)cc3C)CC2)ccc1OC(F)F	.	/	/	-86	.
Cc1ccc(C)c(N2C(=N)S/C(=C\c3ccc(-c4ccccc4C(=O)O)o3)C2=O)c1	.	.	?	?	-72
Nc1cc(S(=O)(=O)O)cc2ccc(S(=O)(=O)O)cc12	.	/	/	.	.
COc1cccc(C2C(=O)N(C3CCCCC3)CC(=O)N2Cc2ccc(Cl)cc2)c1 (stereo not drawn)	/	/	.	/	/
COc1ccc(C(=O)Nc2nc(-c3ccccn3)cs2)cc1S(=O)(=O)N1CCOCC1	.	/	.	/	-93
Cc1cc(C)c(NC(=O)CSc2nc(=O)n(Cc3ccncc3)c3c2CCC3)c(C)c1	/	/	.	/	/
Cc1cc(-c2ccc(N=Nc3c(S(=O)(=O)O)cc4cc(S(=O)(=O)O)cc(N)c4c3O)c(C)c2)ccc1N=Nc1c(S(=O)(=O)O)cc2cc(S(=O)(=O)O)cc(N)c2c1O	/	-155.0	?	/	/
Cc1ccc(Cl)cc1-n1ncc2c(N3CCN(Cc4ccccc4)CC3)ncnc21	/	/	.	/	/
COC(=O)c1cc(NC2(c3ccccc3)C(=O)c3ccccc3C2=O)cc(C(=O)OC)c1	/	/	.	/	/
SMILES	ASM inhibitor	TSHR antag	Chronic BCR inh	CtBP-E1A inh	Six1-Eya2 blk
Oc1ccc2ccccc2c1SSc1c(O)ccc2ccccc12	/	.	/	/	/
O=C1NN(c2ccc(Cl)c(Cl)c2)C(=O)/C1=C/c1ccc(-c2ccccc2C(=O)O)o1	.	.	?	-72	?
O=C(N/N=C/c1ccccc1O)C1CC(=O)N(c2ccc(F)cc2)C1 (stereo not drawn)	.	.	.	?	-69.9
Oc1c(C(Nc2nc3ccccc3s2)c2ccco2)ccc2cccnc12 (stereo not drawn)	.	.	.	.	-72.7
NC(=S)N/N=C/c1ncc(C(F)(F)F)cc1Cl	.	.	?	-85.0	-84.8
O=C(CSc1ccc(-c2ccccn2)nn1)NC1CCCC1	.	.	.	-75.8	-88.0
Cc1cc(C)n(CC(=O)N/N=C/c2cc(Br)cc([N+](=O)[O-])c2O)n1	.	.	.	/	?
O=C(NCC1CCCO1)c1sc(=S)n2c1[nH]c(=O)c1ccc(C(=O)N3CCCCC3)cc12 (stereo not drawn)	.	.	?	?	.
CSc1nc(C)cc(OCC(=O)N/N=C/c2ccccc2O)n1	.	.	?	-68.7	-68.4
